# High-throughput results: PubChem BioAssay, National Center for Advancing Translational Sciences (NCATS)
# GLS inh – qHTS for Inhibitors of Glutaminase (GLS). Potency, µM (top dose mostly 45.5 µM), for the others: at the top dose activity change, negative = inhibition, most hits filed as inhibitors. GLS enzymatic activity, qHTS titration. AID 624170, 2012. hit rate 0.21% among 410,000; further: on the % scale 0 is the no-effect control and ±100 the full control effect
#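 Read-out is an Amplex red fluorescence increase coupled through glutamate oxidase and HRP, measured before and after 30 min room-temperature incubation. hKGA is in 45 mM KH2PO4 (pH 8.2) with 0.02% Tween-20; glutamine added as 1mM solution.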
# Pol eta inh – qHTS for Inhibitors of Polymerase Eta; DNA polymerase eta (Homo sapiens), Q9Y253; recombinant Pol eta, fluorescent DNA replication assay; Potency, µM (top dose mostly 114 µM), for inactives: at the highest dose activity change, negative = inhibition, usual class: inhibitors; hit rate 1.2% among 390,000; AID 588591, 2011; further: on the % scale 0 is the no-effect control and ±100 the full control effect
# Target sequence (Q9Y253 whole entry, looked up): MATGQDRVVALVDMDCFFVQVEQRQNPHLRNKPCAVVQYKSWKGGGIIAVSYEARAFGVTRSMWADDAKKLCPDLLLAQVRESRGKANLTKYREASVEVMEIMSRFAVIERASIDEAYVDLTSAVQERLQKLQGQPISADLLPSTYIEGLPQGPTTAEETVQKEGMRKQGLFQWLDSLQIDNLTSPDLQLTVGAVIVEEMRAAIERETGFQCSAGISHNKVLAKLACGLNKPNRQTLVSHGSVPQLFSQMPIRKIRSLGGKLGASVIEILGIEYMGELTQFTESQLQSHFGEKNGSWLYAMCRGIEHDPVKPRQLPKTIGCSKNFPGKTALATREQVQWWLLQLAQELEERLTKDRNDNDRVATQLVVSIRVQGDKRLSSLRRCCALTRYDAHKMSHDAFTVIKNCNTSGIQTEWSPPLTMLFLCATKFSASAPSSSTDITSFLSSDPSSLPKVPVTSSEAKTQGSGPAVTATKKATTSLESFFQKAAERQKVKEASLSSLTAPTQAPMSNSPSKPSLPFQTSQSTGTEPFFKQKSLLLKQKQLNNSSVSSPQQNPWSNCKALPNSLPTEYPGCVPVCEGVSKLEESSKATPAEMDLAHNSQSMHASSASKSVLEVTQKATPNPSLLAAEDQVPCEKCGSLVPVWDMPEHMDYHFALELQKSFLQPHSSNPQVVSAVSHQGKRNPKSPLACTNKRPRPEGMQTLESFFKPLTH
#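 Pol eta at 10 nM preincubated with compounds 15 min at room temperature; reaction started with fluorescent substrate (50 nM final) and read kinetically at 0 and 10 min.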
# KAT2A inh – qHTS Assay for Inhibitors of GCN5L2; Histone acetyltransferase KAT2A (Homo sapiens), Q92830; GCN5L2 HAT assay, ThioGlo1 CoA-SH fluorescence; hit rate 0.21% among 390,000; Potency, µM (highest dose often 58.9 µM), inactives show top-dose activity change, negative = inhibition, hits mostly inhibitors; further: on the % scale 0 is the no-effect control and ±100 the full control effect
#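 Preincubate 20nM GCN5L2 with compound 15 min, RT → add 50uM ThioGlo1 + 75uM H3(1-25) + 70uM acetyl-CoA → read fluorescence 0 and 20 min. Primary qHTS; fluorescent artifacts likely.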
# Pol iota inh – qHTS for Inhibitors of Polymerase Iota | DNA polymerase iota (Homo sapiens), Q9UNA4 | Pol iota fluorescent replication assay, 10 min | Potency, µM (doses to about 115 µM), without a hit: at the top dose activity, negative = inhibition, usual class: inhibitors | hit rate 1% among 390,000 | AID 588590, 2011
#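 Pol iota at 10 nM preincubated 15 min with compounds at room temperature; reaction started with fluorescent substrate, 50 nM final. Fluorescence read kinetically at 0 and 10 min; buffer-only wells as negative control.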
# Pol kappa inh – qHTS for Inhibitors of Polymerase Kappa; AID 588579, 2011; purified Pol kappa, fluorescent DNA synthesis assay, 10 min; DNA polymerase kappa (Homo sapiens), Q9UBT6; hit rate 0.53% among 400,000; Potency, µM (doses to about 107 µM), without a hit: top-dose activity, negative = inhibition, usual class: inhibitors; further: on the % scale 0 is the no-effect control and ±100 the full control effect
#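 Pol kappa 10 nM + cpd, 15 min RT; start w/ substrate 50 nM final; fluorescence kinetic read, 0 and 10 min. Neg ctrl: buffer, no enzyme.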
# POLB inh – qHTS Assay for Inhibitors of DNA Polymerase Beta. P06746. Pol beta primer extension/strand displacement, fluorescence kinetic. Potency, µM (top dose mostly 114 µM), inactives show at the top dose activity change, negative = inhibition, actives largely listed as inhibitors. hit rate 1.3% among 340,000; further: on the % scale 0 is the no-effect control and ±100 the full control effect
#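 Homogeneous kinetic assay of primer extension and strand displacement by 10 nM Pol beta, preincubated 15 min at room temperature with compound before 50 nM substrate (final) was added. Read at 0 and 10 min; four-parameter Hill fit.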
# * hit, by the source's call; ? = inconclusive; · = no result shown; [ ] = dose if it differs, or a comment. Shown are actives, neighbours in structure and some others; about 2.4% of the full set was active somewhere. The call rests on the fitted dose curve; in most records, active means well fitted inhibition curve with a large enough effect; inconclusive means small, poorly fitted or top-dose-only effect, or another doubt; inactive means no such curve, though single readings can be large or run the other way. Potency means the concentration at half of the fitted maximal effect.
SMILES,GLS inh,Pol eta inh,KAT2A inh,Pol iota inh,Pol kappa inh,POLB inh
O=C1OC2(c3ccccc31)c1cc(I)c(O)c(I)c1Oc1c2cc(I)c(O)c1I,?,·,8.91µM*,·,26.7µM*,·
COC(=O)[C@H](CCSC)NC(=O)c1ccc(NC[C@@H](N)CS)cc1-c1ccccc1,·,·,-11.5%,·,14.7%[60.1 µM],·
Cc1c(C(=O)OCCOC(C)C)[nH]c2c1C(=O)CC(c1ccco1)C2 (stereo unspecified),-6.5%,25.1µM*,-7.9%,?,79.4µM*,20µM*
CC(C)C(C)(C#N)NC(=O)CSc1nc2scc(-c3ccco3)c2c(=O)n1-c1ccccc1 (stereo unspecified),-21.2%,-11.1%,-4.3%,?,-4.2%,28.2µM*
CC(C)(C)C(=O)Cn1ncc(Cl)c(Cl)c1=O,1.9%,-3.6%,-1.4%,11.6%,-20.1%,-1.6%
CCN1CCOC(=O)C1CC(=O)Nc1ccc(Br)cc1 (stereo unspecified),-4.3%,-16.8%,-0.1%,-0.7%,-25.5%,-18.4%
COC(=O)c1cc(COc2ccc3ccc(=O)oc3c2)c(C)o1,-1.1%,10.5%,-3.3%,5.3%,-26.6%,-20.5%
COc1ccc2nc(NNC(=O)c3cc(=O)c4ccccc4o3)sc2c1,19.1%,79.4µM*,-22.8%,-6.3%,11.0%,?
Cc1ccc(NC(=O)CC2Nc3cc(C)c(C)cc3NC2=O)c(C)c1 (stereo unspecified),?,-1.5%,-2.3%,9.0%,-5.4%,30.4%
COc1ccccc1N(C(C)=O)C1=C(Cl)C(=O)c2ccccc2C1=O,?,50.1µM*,·,·,·,·
CCC(C)/C(C)=N/Nc1ccc(S(N)(=O)=O)cc1[N+](=O)[O-] (stereo unspecified),-0.7%,89.1µM*,-6.2%,115.9%,0.0%,5.1%
O=S(=O)(c1ccc(Cl)cc1)c1nnn2c1nc(NC1CCCCC1)c1sccc12,2.2%,-28.6%,-18.9%,5.6%,-18.8%,31.6µM*
CC(=O)N1CCc2cc(S(=O)(=O)NC(C(=O)NC3CCCc4ccccc43)C(C)C)ccc21 (stereo unspecified),-2.6%,-8.5%,-3.8%,-14.5%,-10.8%,31.6µM*
Cc1cccc(N2CCN(C(=O)c3cnn(-c4cccc(Cl)c4C)c3C3CCNCC3)CC2)c1C,4.5%,-5.2%,-14.3%,-17.0%,4.5%,37.0%
CCCCn1c(NC(C)=O)c(C#N)c2nc3ccccc3nc21,0.1%,14.9%,?,?,-11.4%,18.5%
NC(=O)CC(NC(=O)Cc1ccc(Br)cc1)c1ccc(NC2CCN(Cc3ccccc3)CC2)c([N+](=O)[O-])c1 (stereo unspecified),-2.4%,-11.1%,-3.6%,0.9%,11.9%,44.7µM*
COc1cc(OC)c(OC)cc1/C=C/c1cc[n+](C)c2ccccc12,·,·,·,70.8µM*,89.1µM*,·
Cc1ccc(Cn2c(C(C)Nc3nc(-c4ccc(C)cc4)cs3)nc3cc(Cl)c(Cl)cc32)cc1 (stereo unspecified),10µM*,-28.5%,-12.4%,-15.4%,-13.1%,31.6µM*
CC(C)(C)CC(C)(C)N=C1Nc2ccc(Cl)cc2N[C@]12C[C@H]1CCCC(=O)N3CC[C@@H](C2)[C@@H]13,·,·,·,14.1%,-17.3%,·
CC(=O)SC[C@@H](C)C(=O)N1CCC[C@H]1C(=O)N[C@@H](Cc1ccccc1)C(=O)O,-13.0%,·,·,·,·,·
N=c1c(C(=O)NCc2ccc(F)cc2)cc2c(=O)n3ccccc3nc2n1Cc1ccco1,-8.7%,39.8µM*,-4.6%,17.8µM*,?,?
N#Cc1c(N)oc(-c2ccco2)c1-c1ccco1,2.1%,?,-8.4%,?,?,-15.5%
CN(C)c1ccc(/C=C/c2cccc3cc4ccccc4nc23)cc1,·,·,·,-9.9%,-14.6%,·
C=CCSc1nnc(NC(=O)CSc2nc(CCC)cc(=O)[nH]2)s1,1.3%,-11.9%,-8.4%,-8.9%,-10.9%,-8.2%
CCOC(=O)Cc1cc(=O)n(-c2nc3ccccc3s2)[nH]1,43.0%,?,?,89.1µM*,79.4µM*,44.7µM*
SMILES,GLS inh,Pol eta inh,KAT2A inh,Pol iota inh,Pol kappa inh,POLB inh
C(=NN=C(NN=Cc1cccs1)NN=Cc1cccs1)c1cccs1,3.1%,-5.6%,·,79.4µM*,-3.2%,·
O=C1N/C(=N/NC(=O)c2cccc3ccccc23)S/C1=C\c1ccccc1OCc1ccccc1,26.1%,22.4µM*,?,28.2µM*,50.1µM*,50.1µM*
CN(C)c1ccc(/C=C/c2ccnc3cc(Cl)cc(Cl)c23)cc1,·,·,·,-3.7%,-12.5%,·
Cc1cn(C)c(CC(=O)N2CCN(c3cccc(C(F)(F)F)c3)CC2)c1C(=O)O,11.3%,-8.7%,-0.1%,89.1µM*,4.7%[60.1 µM],0.7%
CC1(C)OC(=O)C2(Cc3ccc(Cl)cc3N3CCCCC32)C(=O)O1 (stereo unspecified),·,·,·,18.5%,-13.2%,·
CCOC(=O)CNC(=O)c1cc2c(=O)n3cccc(C)c3nc2n1C,-4.8%,-4.5%,-3.5%,33.5%,-20.0%,70.8µM*
O=C(Cn1cncn1)NCc1ccccc1Br,-5.5%,-10.0%,-23.3%,2.8%,-6.4%,20.6%
COc1cccc(NC(=O)Cn2nc(-c3ccncc3)ccc2=O)c1,13.8%,-13.0%,-16.8%,20.2%,-3.8%[60.1 µM],16.6%
O=c1c(O)c(-c2ccc(O)c(O)c2)oc2c(OC3OC(CO)C(O)C(O)C3O)c(O)cc(O)c12 (stereo unspecified),·,·,-18.8%,·,3.16µM*,·
Cc1cc(N/N=C/c2ccc(O)cc2)c2cccc(C)c2n1,2.1%,?,-15.3%,-24.2%,-24.2%,25.1µM*
COc1ccc(CN2CCN(C(=O)CCC(=O)c3ccc(C)s3)CC2)cc1OC,1.6%,25.1µM*,-6.5%,89.1µM*,-32.9%,·
O=[N+]([O-])c1ccc(NN=Cc2ccco2)nc1,-24.2%,50.1µM*,·,44.7µM*,?,·
CN(C)c1ccc(-c2nc(NCc3cccnc3)c3ccccc3n2)cc1,·,·,-16.7%,·,?,·
Cc1[nH]n(-c2ccccc2)c(=S)c1C=Nc1ccc([N+](=O)[O-])cc1,-1.0%,-6.4%,7.94µM*,4.8%,-12.2%,9.0%
C=CCN1C(=O)/C(=N/n2cnnc2)c2ccccc21,-8.0%,-13.1%,-2.0%,31.6µM*,-5.0%,3.1%
CCOC(=O)C12CC1/C(=N/O)c1ccccc1O2 (stereo unspecified),·,-6.1%[57.1 µM],-3.2%,-1.4%[58.9 µM],-10.5%[60.1 µM],10.8%[57.1 µM]
Cc1c2c(=O)n(-c3nc4ccccc4s3)nc-2cc(O)n1Cc1ccccc1,-0.3%,44.7µM*,?,35.5µM*,?,?
